Our source for the cytotoxicity call values is the antibiotic and cytotoxicity screens of Wong et al. (2023).

SMILES strings stand for the structures. The whole screen tested about 39,000 compounds, of which about 1,500 (3.8%) were called active. For the sample, actives were picked, then their nearest neighbours and some compounds at random.

The subject of this assay is HSkMC (human skeletal muscle cells). The assay can be described thus: cytotoxicity call (relative viability < 0.9). The settings on record: 10 µM.
For the compound `COCC(=O)Nc1ccc2c(c1)C(=O)N(C)[C@H]1CC[C@@H](CC(=O)NCc3ccccc3Cl)O[C@@H]1CO2`, the cytotoxicity call was “inactive”.
For `C[C@H]1CN([C@@H](C)CO)C(=O)c2cccc(NC(=O)Nc3ccc(C(F)(F)F)cc3)c2O[C@@H]1CN(C)C(=O)Nc1ccc(F)cc1` the value was “inactive”.
In the case of `CO[C@H]1O[C@H](CO)[C@@H](OC(=O)Nc2ccccc2-c2ccccc2)[C@H](OC(=O)Nc2ccccc2)[C@@H]1OC(=O)Nc1ccccc1` it was “inactive”.
For `CCCc1cc(=O)n2ncnc2[nH]1` the value was “inactive”; for `C[C@@H]1CN([C@H](C)CO)C(=O)c2cc(NC(=O)Cc3cn(C)c4ccccc34)ccc2O[C@H]1CN(C)Cc1ccc(Oc2ccccc2)cc1`, “inactive”.
With `C[C@@H]1CCCCO[C@H](CN(C)C(=O)Nc2ccc(F)cc2)[C@@H](C)CN([C@H](C)CO)C(=O)c2cc(NC(=O)CCC(F)(F)F)ccc2O1`, the cytotoxicity call is “inactive”.
In the case of `C[C@@H]1CCCCO[C@@H](CN(C)C(=O)NC2CCCCC2)[C@@H](C)CN([C@H](C)CO)C(=O)c2cc(NC(=O)Nc3ccc(C(F)(F)F)cc3)ccc2O1` it was “active”.
With `C[C@@H]1CN([C@@H](C)CO)C(=O)Cc2cc(NC(=O)Nc3ccc4c(c3)OCO4)ccc2O[C@H]1CN(C)Cc1ccc(C(F)(F)F)cc1`, the cytotoxicity call was “inactive”.
In the case of `C/C1=C2/[N]([Co+][OH])[C@H]([C@H](CC(N)=O)[C@@]2(C)CCC(=O)NC[C@@H](C)OP(=O)(O)O[C@H]2[C@@H](O)[C@@H](n3cnc4cc(C)c(C)cc43)O[C@@H]2CO)[C@]2(C)N=C(/C(C)=C3N=C(/C=C4N=C1[C@@H](CCC(N)=O)C/4(C)C)[C@@H](CCC(N)=O)[C@]\3(C)CC(N)=O)[C@@H](CCC(N)=O)[C@]2(C)CC(N)=O` it was “active”.
For `Cn1cnc(S(=O)(=O)N2C[C@@H](O)COC[C@H]3O[C@H](CC(=O)NC4CCC4)CC[C@@H]32)c1` the value was “inactive”; for `Cc1noc(C)c1NC(=O)Nc1ccc2c(c1)C(=O)N([C@H](C)CO)C[C@H](C)[C@H](CN(C)S(=O)(=O)c1cccs1)OCCCC[C@H](C)O2`, “inactive”.
In the case of `Cc1noc(C)c1S(=O)(=O)N(C)C[C@H]1Oc2ccc(NC(=O)Cc3ccccc3)cc2CC(=O)N([C@H](C)CO)C[C@H]1C` it was “inactive”; in that of `C[C@@H]1CN([C@@H](C)CO)S(=O)(=O)c2ccc(C#CCN(C)C)cc2O[C@@H]1CN(C)C(=O)CN(C)C`, “inactive”.
Turning to `O=C(C[C@H]1C[C@@H]2c3cc(NC(=O)c4ccc5c(c4)OCO5)ccc3O[C@@H]2[C@H](CO)O1)NCc1ccc(Oc2ccccc2)cc1`, the cytotoxicity call was “inactive”.
Take `O=C(O)Cc1cccc(OCCCN(Cc2cccc(C(F)(F)F)c2Cl)CC(c2ccccc2)c2ccccc2)c1`: the cytotoxicity call is “inactive”.
For `C[C@@H]1CN([C@@H](C)CO)C(=O)c2cc(NC(=O)Nc3cccc4ccccc34)ccc2O[C@@H](C)CCCCO[C@@H]1CN(C)Cc1ccc(C(=O)O)cc1` the value was “inactive”; for `C[C@H]1CN([C@@H](C)CO)C(=O)c2cc(NC(=O)Cc3ccccc3)ccc2O[C@H]1CN(C)Cc1ccc(C(F)(F)F)cc1`, “inactive”.
In the case of `Cc1noc(C)c1NC(=O)Nc1cccc2c1O[C@@H](CN(C)C(=O)NC(C)C)[C@H](C)CN([C@H](C)CO)C2=O` it was “inactive”; in that of `COc1ccc(S(=O)(=O)Nc2ccc3c(c2)CC(=O)N([C@@H](C)CO)C[C@H](C)[C@@H](CN(C)Cc2ccc(-c4ccccc4)cc2)O3)cc1`, “inactive”; in that of `COc1ccc(-c2cnc3c(c2)C(=O)N([C@H](C)CO)C[C@H](C)[C@H](CN(C)S(=O)(=O)c2cccs2)O3)cc1`, “inactive”.
For `C[C@@H]1CN([C@H](C)CO)C(=O)c2cccc(NS(C)(=O)=O)c2O[C@@H]1CN(C)Cc1ccc(C(=O)O)cc1` the value was “inactive”; for `CC(=O)N1Cc2cc(C(=O)NCc3cccc(F)c3)nc(-c3cccc(C4=CCCCC4)c3)c2[C@H]1CCO`, “active”.
As for `C=CCOC(=O)[C@@H]1[C@H]2C(=O)O[C@H](c3ccccc3)[C@H](c3ccccc3)N2[C@H](c2ccccc2OCCO)[C@@]12C(=O)Nc1ccc(I)cc12`, the cytotoxicity call is “inactive”.
Regarding `O=C(N1CCOCC1)[C@]1(CCS(=O)(=O)c2ccccc2)N=C(c2ccc(OCCCO)cc2)O[C@@H]1c1ccccc1`, the cytotoxicity call is “inactive”.
As for `CC(C)(C)CC(C)(C)c1cc(Cc2cc(C(C)(C)CC(C)(C)C)cc(-n3nc4ccccc4n3)c2O)c(O)c(-n2nc3ccccc3n2)c1` [listing 1 of 2 here], the cytotoxicity call was “inactive”.
For `COc1ccc(S(=O)(=O)Nc2ccc3c(c2)C(=O)N([C@@H](C)CO)C[C@@H](C)[C@H](CN(C)Cc2ccc(-c4ccccc4)cc2)O3)cc1` the value was “active”; for `CC(C)(C)CC(C)(C)c1cc(Cc2cc(C(C)(C)CC(C)(C)C)cc(-n3nc4ccccc4n3)c2O)c(O)c(-n2nc3ccccc3n2)c1` [listing 2 of 2 here], “inactive”; for `COc1cccc(NC(=O)N2C[C@H](O)COC[C@@H]3O[C@@H](CC(=O)NC4Cc5ccccc5C4)CC[C@H]32)c1`, “inactive”.
In the case of `CCn1nnc2c1CCN(S(=O)(=O)c1cn(C)cn1)[C@@H]2COC` it was “inactive”; in that of `Cc1cc(C)c2c(c1)[C@@H](N(Cc1cc(C(F)(F)F)cc(C(F)(F)F)c1)c1nnn(C)n1)CCCN2C[C@H]1CC[C@H](C(=O)O)CC1`, “active”.
For `C[C@H](CO)N1C[C@H](C)[C@H](CN(C)C(=O)Nc2ccc(-c3ccccc3)cc2)OCc2ccccc2-c2c(n(C)c3ccccc23)C1=O` the value was “active”.
Regarding `C[C@@H]1CN([C@H](C)CO)C(=O)c2cc(NC(=O)c3ccncc3)ccc2O[C@@H]1CN(C)S(=O)(=O)c1cn(C)cn1`, the cytotoxicity call is “inactive”.
For `CS(=O)(=O)[C@H]1CCNC1` the value was “inactive”.
For `C[C@H]1CN([C@@H](C)CO)C(=O)c2cc(NC(=O)Nc3ccc(C(F)(F)F)cc3)ccc2O[C@H]1CN(C)S(=O)(=O)c1ccc(F)cc1` the value was “inactive”.
In the case of `C[C@H](CO)N1C[C@H](C)[C@@H](CN(C)C(=O)NC2CCCCC2)Oc2ccc(NC(=O)Nc3ccc(C(F)(F)F)cc3)cc2CC1=O` it was “inactive”.
Take `C[C@H](CO)N1C[C@H](C)[C@H](CN(C)CC2CCCCC2)Oc2c(NC(=O)Nc3ccc(C(F)(F)F)cc3)cccc2C1=O`: the cytotoxicity call is “inactive”.
`C=CCNC(=O)[C@H]1[C@@H]2C(=O)O[C@@H](c3ccccc3)[C@@H](c3ccccc3)N2[C@@H](c2ccc(O)cc2)[C@]12C(=O)Nc1ccc(C#Cc3ccc(OC)cc3)cc12`: the cytotoxicity call was “inactive”.
On to `C[C@H]1CN([C@@H](C)CO)S(=O)(=O)c2ccc(/C=C/c3ccccc3)cc2O[C@@H]1CN(C)C(=O)Nc1cc(F)ccc1F`, for which the cytotoxicity call is “inactive”.
For `COc1ccc(S(=O)(=O)N(C)C[C@@H]2OCCCC[C@H](C)Oc3ccc(NC(=O)CCC(F)(F)F)cc3C(=O)N([C@H](C)CO)C[C@H]2C)cc1` the value was “inactive”; for `C[C@H](CO)N1C[C@H](C)[C@H](CN(C)Cc2ccc(Cl)c(Cl)c2)OCCCC[C@H](C)Oc2ccc(NC(=O)NC3CCCCC3)cc2C1=O`, “inactive”; for `C[C@H]1CN([C@@H](C)CO)C(=O)Cc2cc(NC(=O)Nc3ccc(F)cc3)ccc2O[C@H]1CN(C)Cc1ccc(Cl)c(Cl)c1`, “active”.
In the case of `Cc1ccc(S(=O)(=O)Nc2ccc3c(c2)C(=O)N([C@@H](C)CO)C[C@H](C)[C@@H](CN(C)S(=O)(=O)c2ccc(F)cc2)OCCCC[C@@H](C)O3)cc1` it was “inactive”; in that of `Cc1noc(C)c1S(=O)(=O)Nc1ccc2c(c1)CC(=O)N([C@@H](C)CO)C[C@@H](C)[C@@H](CN(C)Cc1ccccc1)O2`, “inactive”; in that of `CC(C)C[C@H](NC(=O)CNC(=O)c1cc(Cl)ccc1Cl)B1OC(=O)C[C@](CC(=O)O)(C(=O)O)O1`, “active”.
For `CN1CCN(C(=O)C[C@H]2CC[C@@H]3[C@H](COC[C@@H](O)CN3C(=O)Nc3ccc4c(c3)OCO4)O2)CC1` the value was “inactive”.
In the case of `C[C@@H]1CN([C@H](C)CO)C(=O)c2cc(NC(=O)Nc3cccc4ccccc34)ccc2O[C@@H]1CN(C)Cc1ccc(-c2ccccc2)cc1`, the cytotoxicity call is “inactive”.
In the case of `COC(=O)C[C@H]1CC[C@@H]2[C@H](COC[C@H](O)CN2S(=O)(=O)c2ccc(F)cc2)O1` it was “inactive”; in that of `COc1ccc(NC(=O)N(C)C[C@H]2Oc3c(NC(=O)Nc4ccc(C(F)(F)F)cc4)cccc3C(=O)N([C@@H](C)CO)C[C@@H]2C)cc1`, “active”; in that of `C[C@H](CO)N1C[C@H](C)[C@H](CN(C)C(=O)Cc2ccncc2)Oc2cc(C#CC3(O)CCCC3)ccc2S1(=O)=O`, “inactive”.
In the case of `C[C@H]1CCCCO[C@H](CN(C)Cc2ccc3c(c2)OCO3)[C@@H](C)CN([C@@H](C)CO)C(=O)c2cc(NC(=O)Nc3ccc(C(F)(F)F)cc3)ccc2O1` it was “active”; in that of `C[C@H]1CN([C@@H](C)CO)S(=O)(=O)c2ccc(C#Cc3ccccc3F)cc2O[C@@H]1CN(C)C(=O)c1ccc2c(c1)OCO2`, “inactive”; in that of `C[C@H]1CN([C@@H](C)CO)C(=O)Cc2cc(NS(=O)(=O)c3cccs3)ccc2O[C@@H]1CN(C)S(=O)(=O)c1cccs1`, “inactive”.
For `C[C@@H]1CN([C@@H](C)CO)C(=O)c2cccc(NC(=O)c3nc4ccccc4s3)c2O[C@@H]1CN(C)S(=O)(=O)c1cn(C)cn1` the value was “inactive”; for `COc1ccc(S(=O)(=O)Nc2ccc3c(c2)C(=O)N([C@H](C)CO)C[C@H](C)[C@H](CN(C)Cc2ccc(C(=O)Nc4ccccc4N)cc2)OCCCC[C@@H](C)O3)cc1`, “inactive”.
Regarding `O=C(C[C@H]1CC[C@H]2[C@@H](COC[C@@H](O)CN2C(=O)Nc2cccc(F)c2)O1)NCc1ccccc1Cl`, the cytotoxicity call is “inactive”.
In the case of `C[C@@H]1CN([C@@H](C)CO)C(=O)c2cc(NC(=O)c3ccncc3)ccc2O[C@@H](C)CCCCO[C@H]1CN(C)C(=O)Nc1ccccc1` it was “inactive”.
For `O=C(C[C@H]1CC[C@@H](NS(=O)(=O)c2ccc(F)cc2)[C@H](CO)O1)N1CCC(Cc2ccccc2)CC1` the value was “inactive”.
With `C[C@@H]1CN([C@H](C)CO)S(=O)(=O)c2ccc(/C=C/c3ccccc3)cc2O[C@@H]1CN(C)C(=O)Nc1cc(F)ccc1F`, the cytotoxicity call is “inactive”.
For `CO[C@@H]1[C@H](O[P@@](=O)(S)OC[C@H]2O[C@@H](n3cnc4c(N)ncnc43)C[C@@H]2O)[C@@H](CO)O[C@H]1n1ccc(=O)[nH]c1=O` the value was “active”; for `c1cncc(-c2nc3ccc4ccccc4c3c3c2CCCC3)c1`, “inactive”; for `C[C@@H]1CN([C@@H](C)CO)C(=O)c2cccc(NC(=O)Nc3ccc(C(F)(F)F)cc3)c2O[C@@H]1CN(C)C(=O)NC1CCCCC1`, “inactive”.
In the case of `C[C@H](CO)N1C[C@H](C)[C@H](CN(C)Cc2ccc(C(=O)Nc3ccccc3N)cc2)OCc2cn(nn2)CCCC1=O`, the cytotoxicity call is “inactive”.
In the case of `C[C@@H]1CN([C@H](C)CO)C(=O)Cc2cc(NC(=O)Nc3ccccc3)ccc2O[C@H]1CN(C)S(=O)(=O)c1cn(C)cn1` it was “inactive”; in that of `C[C@H](CO)N1C[C@H](C)[C@H](CN(C)CC2CC2)Oc2c(NS(=O)(=O)c3ccccc3)cccc2C1=O`, “inactive”.
